According to the supplement of paper PMC7866885, “A novel bicyclic 2,4-diaminopyrimidine inhibitor of Streptococcus suis dihydrofolate reductase” (PeerJ, 2021):
± gives the standard deviation.

tested on: Streptococcus suis HE06; assay: percent growth relative to DMSO control; higher = less growth inhibition; conditions: 10 µM; incubation time 18 h
Method: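 CLSI broth microdilution: 5x10^4 CFU of Streptococcus suis (strain P1/7 or HE06) incubated with 10 µM Pathogen Box compound in cation-adjusted Mueller Hinton broth, 37 °C, 5% CO2, 18 h. Growth read as OD600 and expressed as percent of the DMSO-treated control (100%); mean ± SD of three independent experiments.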

SMILES | percent growth
CO[C@@H]1CN(c2ccc(C#CC3(O)CN4CCC3CC4)c(Cc3ccccc3)n2)C[C@H]1O (some centres undefined) | 108 ± 2.9%
Cc1cc(C2=NOC(c3cc(Cl)c(F)c(Cl)c3)(C(F)(F)F)C2)ccc1C(=O)NCc1ccc2c(c1)C(C)(C)OB2O (centres undefined) | 60.3 ± 9.8%
Nc1c2c(nc3sc4c(c13)CCCC4)CCCC2 | 76.3 ± 20%
CO/N=C(\C(=O)OC)c1ccccc1CO/N=C(\C)c1cccc(C(F)(F)F)c1 | 102 ± 17%
Cc1nn(C)c(C)c1NS(=O)(=O)c1c(Cl)cc(-c2ccnc(N3CCNCC3)c2)cc1Cl | 94.8 ± 29%
CCc1nn(C)c(C(=O)NCc2ccc(Oc3ccc(C)cc3)cc2)c1Cl | 82.6 ± 11%
Cc1cccc(C(=O)Nc2ccnc(N(C)C3CCN(CC(C)C)CC3)c2)c1 | 95.9 ± 30%
Cc1nn(Cc2ccccc2)c(Cl)c1C(=O)NC1CCCCCC1 | 107 ± 13%
O=C1O[C@@H](COc2ccon2)CN1c1cc(F)c(C2=CCN(Cc3ccccc3)CC2)c(F)c1 | 2.62 ± 3.7%
CC1(C)OB(O)c2ccc(C3=NOC(c4cc(Cl)c(F)c(Cl)c4)(C(F)(F)F)C3)cc21 (centres undefined) | 15.4 ± 15%
O=C1O[C@@H](CO)CN1c1cc(F)c(C2=CCN(Cc3ccccc3)CC2)c(F)c1 | 3.88 ± 0.8%
CC1COC(Cn2cncn2)(c2ccc(Oc3ccc(Cl)cc3)cc2Cl)O1 (centres undefined) | 77 ± 5.4%
CO/C=C(/C(=O)OC)c1ccccc1Oc1cc(Oc2ccccc2C#N)ncn1 | 76.8 ± 3.1%
CC(C)(C)C(O)C(Oc1ccc(-c2ccccc2)cc1)n1cncn1 (centres undefined) | 86.7 ± 8.5%
